From PubChem BioAssay (Tox21) come the findings set out here.

Experiment [1] is described as follows: qHTS assay to identify small molecule antagonists of the estrogen related receptor (ERR) signaling pathway from Tox21 library - cell viability counter screen (AID 1224834). Also: nearly all actives have a fitted effect of over 30% in size. Also: potency is read from the fitted curve at half-maximal effect. As to conditions: ERR reporter cells viability, CellTiter-Fluor, 17.5 h; series mostly up to 92.4 µM. The essentials: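 Compounds in DMSO were pinned onto ERR cells that had been incubated for 6 h, and the plates were held at 37 C for 17.5 h. CellTiter-Fluor reagent was then added and fluorescence was measured after 30 min.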
A general note: In qHTS, concentration-response curves come from the screen itself.

Experiment [2] has as its target Luciferin 4-monooxygenase (Photinus pyralis) (UniProt P08659). As to the kind of experiment: qHTS assay to identify small molecule inhibitors of firefly luciferase (AID 1224835). Also: nearly all actives have a fitted effect of over 25% in size. Also: potency is read from the fitted curve at half-maximal effect. As to conditions: purified P. pyralis luciferase, luminescence inhibition; series mostly up to 115 µM. The essentials: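 Biochemical qHTS: compounds run as interplate titrations against purified firefly enzyme, with D-luciferin and ATP each at its KM concentration. Light output recorded by CCD imaging.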

Experiment [3] in a line: qHTS assay to identify small molecule antagonists of the constitutive androstane receptor (CAR) signaling pathway - cell viability counter screen (AID 1224837). Also: nearly all actives have a fitted effect of over 45% in size. Particulars: HepG2-CYP2B6-hCAR viability, CellTiter-Fluor, 23 h, co-treated with 50 nM CITCO; series mostly up to 92.4 µM. The essentials:
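Cells are seeded, rested 4 hr at 37 C/5% CO2, dosed with compound (15-point series) and 50 nM CITCO, incubated a further 23 hr, and then CellTiter-Fluor reagent is added before fluorescence is read. The line is HepG2 with stable hCAR and CYP2B6-2.2kb.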

A short description of experiment [4]: qHTS assay to identify small molecule antagonists of the estrogen related receptor signaling pathway with the pleiotropic PPARgamma coactivator (PGC) from Tox21 10K library - cell viability counter screen (AID 1224840; active = well fitted cell-killing curve with a large enough effect in the repeat runs, not every such curve was filed as active; also: nearly all actives have a fitted effect of over 40% in size; also: potency is read from the fitted curve at half-maximal effect). Particulars: PGC/ERR reporter cells viability, CellTiter-Fluor, 17.5 h; series mostly up to 92.4 µM. In outline: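 Cell viability is measured by CellTiter-Fluor fluorescence in PGC/ERR cells that receive compounds after a 6-hour attachment period and are then incubated 17.5 hours at 37 C.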

Experiment [5] in a line: qHTS assay to identify small molecule antagonists of the estrogen related receptor signaling pathway with the pleiotropic PPARgamma coactivator (PGC) from Tox21 10K library (AID 1224841; call rule not given here; also: actives are mostly falling curves and most rising ones were filed inactive; nearly all actives have a fitted effect of over 50% in size; also: potency is read from the fitted curve at half-maximal effect). As to conditions: PGC/ERR reporter cell line, ONE-Glo luciferase, 18 h; series mostly up to 92.4 µM. In outline: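 Cells stably carrying the PGC/ERR reporter, seeded at 2,000 per well, received pin-transferred compounds 6 h post-plating. Exposure lasted 18 h at 37 C. Signal: One-Glo luminescence.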

Experiment [6] in a line: qHTS assay to identify small molecule agonists of the estrogen related receptor signaling pathway with the pleiotropic PPARgamma coactivator (PGC) from Tox21 10K library (AID 1224842). Also: nearly all actives have a fitted effect of over 15% in size. As to conditions: PGC/ERR reporter cell line, luciferase ONE-Glo, 18 h; series mostly up to 92.4 µM. The essentials: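 PGC/ERR reporter cell line, 2,000 cells per well, incubated 6 h at 37 C before 23 nL compound in DMSO was added. After 18 h at 37 C, One-Glo luminescence read following 30 min at room temperature.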

Experiment [7] addresses Thyrotropin receptor (Homo sapiens) (UniProt P16473). Put plainly: qHTS assay to identify small molecule agonists of the thyroid stimulating hormone receptor (TSHR) signaling pathway (AID 1224843; calls by dose curve; also: nearly all actives have a fitted effect of over 45% in size; also: potency is read from the fitted curve at half-maximal effect). Particulars: TSHR-HEK293 cells, cAMP HTRF, agonist mode, 30 min; series mostly up to 92.4 µM. The essentials: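 HEK293/TSHR, 800 cells/well; cpd 30 min RT; add cAMP-d2 + anti-cAMP-cryptate, 1 h RT; fluorescence read on plate reader. 15-pt titration, n=3.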

Experiment [8] can be described thus: qHTS assay to identify small molecule agonists of the constitutive androstane receptor (CAR) signaling pathway - cell viability counter screen (AID 1224836). Also: nearly all actives have a fitted effect of over 45% in size. As to conditions: HepG2-CYP2B6-hCAR viability, CellTiter-Fluor, 23 h, PK11195 added to every well; series mostly up to 92.4 µM. In outline: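 Viability read-out: CellTiter-Fluor fluorescence after 23 h compound exposure at 37 C/5% CO2 in double-stable HepG2-CYP2B6-hCAR cells, with PK11195 present at 0.75 uM final; compounds tested in 15-point titration.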

Experiment [9] has as its target Nuclear receptor subfamily 1 group I member 3 (Homo sapiens) (UniProt Q14994). Put plainly: qHTS assay to identify small molecule antagonists of the constitutive androstane receptor (CAR) signaling pathway (AID 1224838). Also: nearly all actives have a fitted effect of over 40% in size. Also: potency is read from the fitted curve at half-maximal effect. Particulars: HepG2-CYP2B6-hCAR luciferase, CITCO-stimulated, 24 h; series mostly up to 92.4 µM. In outline: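 Luminescence from a CYP2B6-2.2kb promoter reporter in hCAR-expressing HepG2 cells reflects CAR signaling. Cells received compounds at 15 concentrations and 50 nM CITCO (final), then incubated 24 h at 37 C/5% CO2.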

For experiment [10] the target is unchanged. Put plainly: qHTS assay to identify small molecule agonists of the constitutive androstane receptor (CAR) signaling pathway (AID 1224839). Also: nearly all actives have a fitted effect of over 15% in size. Also: potency is read from the fitted curve at half-maximal effect.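 As to activation: HepG2 cells stably carrying human CAR and a CYP2B6 luciferase reporter.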 As to conditions: HepG2 hCAR CYP2B6-luciferase, agonist mode, 24 h; series mostly up to 92.4 µM. In outline: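 Luminescence read-out (ONE-Glo, 30 min, room temperature) from double-stable HepG2-CYP2B6-hCAR cells exposed 24 h to 15-point compound series in presence of 0.75 uM PK11195 final.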

Where “and” joins values, the source holds several entries; their conditions need not be identical. Identical values can stand only once. Records with an inconclusive call do not appear. The source holds several records for some structures; these can differ, active in one and inactive in another. Calls of active or inactive are those of the source. Unless noted, calls follow the shape of the dose curve; as a rule, active = well fitted curve in the direction sought with a large enough effect in the repeat runs; inconclusive = weak or mixed curves; inactive = no such curve, though single readings can be large; an effect the other way counts as inactive or inconclusive.
% is scaled to controls: 0 for no effect and ±100 for the full control effect.

Chain of Nuclear receptor subfamily 1 group I member 3 (Homo sapiens) (Q14994 whole entry, looked up): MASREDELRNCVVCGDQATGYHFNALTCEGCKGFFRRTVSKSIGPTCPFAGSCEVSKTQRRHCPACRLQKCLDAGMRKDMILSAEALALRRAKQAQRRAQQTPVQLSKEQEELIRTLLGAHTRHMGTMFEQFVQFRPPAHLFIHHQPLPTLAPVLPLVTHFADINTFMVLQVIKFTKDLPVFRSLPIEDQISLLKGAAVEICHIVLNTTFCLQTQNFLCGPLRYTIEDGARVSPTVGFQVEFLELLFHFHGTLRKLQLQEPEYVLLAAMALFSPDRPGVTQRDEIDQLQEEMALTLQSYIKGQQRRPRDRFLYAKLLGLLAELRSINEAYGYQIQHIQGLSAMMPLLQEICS
Chain of Luciferin 4-monooxygenase (Photinus pyralis) (P08659 whole entry, looked up): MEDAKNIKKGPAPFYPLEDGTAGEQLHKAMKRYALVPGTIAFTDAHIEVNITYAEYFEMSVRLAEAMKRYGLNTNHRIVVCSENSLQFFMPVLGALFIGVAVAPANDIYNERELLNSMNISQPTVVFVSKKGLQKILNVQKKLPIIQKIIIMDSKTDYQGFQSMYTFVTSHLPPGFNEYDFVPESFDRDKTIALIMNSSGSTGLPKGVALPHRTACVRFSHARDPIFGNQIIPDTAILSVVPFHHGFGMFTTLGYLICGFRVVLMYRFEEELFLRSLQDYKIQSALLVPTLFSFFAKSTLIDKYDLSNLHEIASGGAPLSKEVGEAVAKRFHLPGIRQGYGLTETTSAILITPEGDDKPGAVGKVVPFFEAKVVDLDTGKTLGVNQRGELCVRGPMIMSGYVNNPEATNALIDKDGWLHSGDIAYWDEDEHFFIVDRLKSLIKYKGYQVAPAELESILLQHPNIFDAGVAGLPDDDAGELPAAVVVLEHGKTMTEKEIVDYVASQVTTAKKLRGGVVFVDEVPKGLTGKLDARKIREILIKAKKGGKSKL
Chain of Thyrotropin receptor (Homo sapiens) (P16473 whole entry, looked up): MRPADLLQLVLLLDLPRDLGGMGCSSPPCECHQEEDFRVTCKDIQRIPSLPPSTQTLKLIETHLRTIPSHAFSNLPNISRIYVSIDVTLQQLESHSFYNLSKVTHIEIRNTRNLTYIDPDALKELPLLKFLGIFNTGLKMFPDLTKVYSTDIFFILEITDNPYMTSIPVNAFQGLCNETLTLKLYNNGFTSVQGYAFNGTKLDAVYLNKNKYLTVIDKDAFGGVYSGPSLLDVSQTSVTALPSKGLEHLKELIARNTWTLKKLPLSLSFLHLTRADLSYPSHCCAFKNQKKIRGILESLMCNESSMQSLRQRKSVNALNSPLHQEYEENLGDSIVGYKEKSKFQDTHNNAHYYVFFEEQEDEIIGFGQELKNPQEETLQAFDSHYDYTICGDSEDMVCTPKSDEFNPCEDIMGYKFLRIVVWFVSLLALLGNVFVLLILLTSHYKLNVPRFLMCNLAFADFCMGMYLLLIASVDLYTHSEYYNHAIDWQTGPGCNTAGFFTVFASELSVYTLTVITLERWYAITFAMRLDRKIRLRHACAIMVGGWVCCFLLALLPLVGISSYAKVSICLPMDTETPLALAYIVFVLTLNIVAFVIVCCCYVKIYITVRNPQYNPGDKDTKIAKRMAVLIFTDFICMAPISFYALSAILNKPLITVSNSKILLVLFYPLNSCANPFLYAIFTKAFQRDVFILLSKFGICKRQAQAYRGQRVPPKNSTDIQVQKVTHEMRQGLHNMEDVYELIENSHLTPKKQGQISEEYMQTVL

In the case of `Cn1c(CCCC(=O)O)nc2cc(N(CCCl)CCCl)ccc21`, the Potency result in experiment [1], in experiment [2], in [3], in [4], in [5] and in experiment [6] was “inactive” each time. Besides, the Potency entry in experiment [7] was “inactive”.
Take `CN(C)C(=O)Oc1cc(OC(=O)N(C)C)cc(C(O)CNC(C)(C)C)c1` (stereo not given): the Potency entry in experiment [1], in experiment [2], in experiment [3], in experiment [4], in experiment [5] and in experiment [6] was “inactive” each time.
For the compound `N[C@@H]1C[C@H]1c1ccccc1`, the Potency result in experiment [1], in experiment [2], in experiment [3] and in experiment [7] was “inactive” each time.
As for `Cc1ccc2c(c1)C1CN(C)CCC1N2` (stereo not given), the viability change, negative = cytotoxic was 8.02% [at 19 µM] (inactive) in [1] and 2.92% [at 19 µM] (inactive) in experiment [4]. For the same compound, in [2], the activity change, negative = inhibition is -0.519% [at 23.6 µM] (inactive). The activity change, negative = cytotoxicity in experiment [3] was 1.97% [at 19 µM] (inactive). In experiment [5], the activity, negative = inhibition was -1.31% [at 19 µM] (inactive). In experiment [6], the activation was -0.364% [at 19 µM] (inactive).
With `COc1cc(CCN)cc(OC)c1OC`, the Potency entry in experiment [1], in experiment [2], in [3], in [4] and in [7] was “inactive” in each case.
Turning to `Cc1ccc2cc(C)ccc2c1`, the Potency result in experiment [1], in experiment [8], in experiment [3], in experiment [9], in [10] and in [4] was “inactive” each time. For the same compound, the Potency entry in experiment [5] and in [6] was “inactive” throughout.
As for `CCCC(C)C1(CC)C(=O)N=C(S)NC1=O` (stereo not given), the Potency entry in experiment [1], in experiment [8], in experiment [9], in experiment [10] and in experiment [4] was “inactive” each time.
`NCC1(CC(=O)O)CCCCC1`: the Potency result in experiment [1], in [3], in [4] and in experiment [7] was “inactive” in each case.
On to `C=CCN1CC[C@]23CCCC[C@H]2[C@H]1Cc1ccc(O)cc13`, for which the Potency entry in [1], in experiment [2], in [9], in [10], in [4] and in experiment [5] was “inactive” throughout. Further, the Potency entry in [6] and in experiment [7] was “inactive” each time.
Take `C[C@H]1CCCC(=O)CCC/C=C/c2cc(O)cc(O)c2C(=O)O1`: the Potency in experiment [1] is 26.3 µM (active) and 17.8 µM (active); in experiment [9] it was 20.9 µM (active); in [4], 23.4 µM (active). Also, the Potency entry in [2] was “inactive”.
For the compound `CCN[C@@H](C)Cc1ccccc1`, the Potency entry in [1], in [2], in experiment [3], in [4], in experiment [5] and in experiment [6] was “inactive” each time. Moreover, the Potency entry in [7] is “inactive”.
For the compound `NC1(c2ccccc2)CCCCC1`, the Potency result in experiment [2], in [4] and in experiment [7] was “inactive” throughout.
Consider `S=C=S`, for which the Potency result in experiment [1], in [8], in [3], in experiment [4], in [5] and in [6] was “inactive” throughout. The Potency result in experiment [7] is “inactive”.
Regarding `O=C(Cl)/C=C/C(=O)Cl`, the Potency result in experiment [1], in [3], in experiment [4] and in [6] was “inactive” throughout.
As to `C#CCOC(=O)/C=C(C)/C=C/CC(C)CCCC(C)C` (stereo not given), the Potency result in experiment [1], in experiment [2], in experiment [9], in [10], in experiment [4] and in experiment [5] was “inactive” each time. Besides, the Potency result in [6] and in [7] was “inactive” each time.
With `CCOP(=S)(OCC)Oc1ccc(Cl)cc1Cl`, the Potency entry in [1], in experiment [2], in experiment [9], in experiment [4] and in experiment [7] was “inactive” each time. In experiment [10], the Potency was 27.3 µM (active).
`BrCC1CO1` (stereo not given): the Potency result in [1], in experiment [2], in [9] and in [10] was “inactive” in each case.
For the compound `Clc1nc(Cl)nc(Nc2ccccc2Cl)n1`, the Potency result in [1], in [3], in experiment [9], in [10], in [4] and in [5] was “inactive” in each case. Also, the Potency result in experiment [6] was “inactive”.
On to `CCOC(=O)COc1ccc(Cl)cc1Cl`, for which the Potency result in [1], in experiment [9] and in [4] was “inactive” in each case. Further, the Potency in [2] is 35.6 µM (active).
As for `O=[N+]([O-])c1cccc(CCl)c1`, the Potency result in [1], in experiment [8], in [3], in experiment [4] and in experiment [7] was “inactive” in each case.
For `O=C1C2CC=CCC2C(=O)N1SC(Cl)(Cl)Cl` (stereo not given), the Potency entry in experiment [1] is “inactive and 53.6 µM (active)”; in experiment [2], 25.1 µM (active) and 31.2 µM (active); in experiment [9] it was “inactive and 13.5 µM (active)”; in experiment [4] it was “inactive and 30.1 µM (active)”; in experiment [5], 7.66 µM (active) and 47.8 µM (active); in experiment [7], “inactive and 21.3 µM (active)”. The Potency entry in [10] and in experiment [6] was “inactive” each time.
Regarding `C[N+]1(C)CCCCC1`, the Potency entry in experiment [1], in experiment [2], in experiment [3], in experiment [4] and in experiment [7] was “inactive” throughout.
For `CCOC1Oc2ccc(OS(C)(=O)=O)cc2C1(C)C` (stereo not given), the Potency result in [1], in experiment [2], in experiment [9] and in [7] was “inactive” in each case.
For the compound `CC(C)(N)Cc1ccc(Cl)cc1`, the Potency entry in experiment [2], in [8], in [3], in [10] and in experiment [4] was “inactive” in each case.
As for `BrCc1ccc(Br)cc1`, the Potency entry in experiment [2], in experiment [8], in experiment [3], in experiment [9], in experiment [10] and in experiment [4] was “inactive” throughout. Also, in [7], the Potency result was “inactive”.
For the compound `C[C@H](N)C(=O)c1ccccc1`, the Potency result in experiment [1], in experiment [2], in [10], in experiment [4] and in experiment [7] was “inactive” in each case.
Turning to `O=C(O)C(F)(F)C(F)(F)C(F)(F)C(F)(F)C(F)(F)C(F)(F)F`, the Potency entry in experiment [1], in experiment [8], in [3], in experiment [9], in [10] and in experiment [4] was “inactive” in each case. For the same compound, the Potency result in experiment [7] was “inactive”.
Regarding `CNC(=O)O/N=C(/CSC)C(C)(C)C`, the Potency result in experiment [1], in [2], in [9], in [4] and in experiment [7] was “inactive” throughout.
`CC(Cc1ccccc1)NCCn1cnc2c1c(=O)n(C)c(=O)n2C` (stereo not given): the Potency entry in experiment [2], in experiment [8], in [3], in [4], in [5] and in experiment [6] was “inactive” throughout. Besides, in experiment [7], the Potency result is “inactive”.
